Growth data for 35 compounds are collected here from PubChem BioAssay (NCI).

This is part of a sample that, as a whole, favours compounds with a hit. Of some 83,000 tested, about 20% had one in any assay.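 Single-dose data. Exposure time 48 hours. Values below 10 considered active.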 Active and inactive are the calls of the source.

This assay deals with HL-60(TB) leukemia. Description: NCI-60 one-dose screen, 48 h (100 = growth as untreated, 0 = no growth, -100 = all killed). The settings on record: 10 µM unless noted.
For `O=C(N/N=C/c1ccsc1)c1[nH]c2ccc(Br)cc2c1-c1ccccc1`, the growth was -33.7% (active).

Regarding `O=C(N=Nc1c(O)[nH]c2ccc(Cl)cc12)c1ccc2nc(-c3ccc(Cl)cc3)[nH]c2c1`, the growth was 45.2% (inactive).

With `COc1cc2c(c(OC)c1OC)C(=O)CC(c1cccc(NC(=O)c3cc(NC(=O)[C@@H](N)CO)ccc3C)c1)O2` (stereo not given in full), the growth is 101% (inactive).

With `COc1cc(/C=C/C(=O)c2ccc(C(F)(F)F)cc2)ccc1Oc1nc(Nc2ccc(F)cc2)nc(N(C)C)n1`, the growth was 80% (inactive).

Turning to `CCOC(=O)/C=C/c1cccc2c1C(=O)NC(C)(c1cc3cc(Br)ccc3oc1=O)N2` (stereo not given), the growth is 27.3% (inactive).

For the compound `Cn1cc(-c2cc(N)n3nc(-c4c[nH]c5ccccc45)cc3n2)c2cc(Cl)ccc21`, the growth was -16.2% (active).

Consider `N#Cc1c(NC(=O)N2CCOCC2)n(-c2ccc(OC(F)(F)F)cc2)c2cc(F)ccc12`, for which the growth is 91.2% (inactive).

As to `N/C(=N\c1nc2ccc([N+](=O)[O-])cc2s1)NC(=O)Nc1ccccc1Cl`, the growth is 67.3% (inactive).

Turning to `NS(=O)(=O)c1cccc(Nc2nc(SCC(=O)c3ccc(F)cc3)nc3ccccc23)c1`, the growth was 6.93% (active).

Turning to `Clc1ccc2c(N/N=C/c3c[nH]c4ccc(Br)cc34)ccnc2c1`, the growth is -74.7% (active).

For the compound `CN(C)CCCNC(=S)Nc1ccc(/C=C/c2ccc(Cl)cc2)cc1`, the growth is -22.4% (active).

`O=[N+]([O-])c1ccc(/C=C/c2nc3ccccc3n3c(=S)[nH]nc23)cc1`: the growth was 79.1% (inactive).

Regarding `COc1c(B(O)O)cccc1-c1nc2ccc3cn[nH]c3c2c2c1CCCC2`, the growth was 47.6% (inactive).

Consider `N#Cc1c(NC(=O)c2ccc(C(O)(C(F)(F)F)C(F)(F)F)cc2)sc2c1CCC(=O)C2`, for which the growth was -23.4% (active).

As for `CCOc1ccccc1NC(=O)N/C(N)=N/c1nc2ccccc2s1`, the growth was -23.4% (active).

On to `Brc1ccc(N/N=C/c2c[nH]c3ccccc23)nc1`, for which the growth was 13.2% (inactive).

Take `O=C(COc1ccc(NC(=O)Nc2ccc(Cl)c(Cl)c2)cc1)N=Nc1c(O)[nH]c2ccccc12`: the growth is 40.1% (inactive).

With `CC(=O)OC[C@@]1(C)C2CC[C@]3(C)C(CC=C4C5CC(C)(C)CC[C@]5(C(=O)Nc5ccc(C)cc5)CC[C@]43C)[C@@]2(C)C[C@@H](OC(C)=O)[C@@H]1OC(C)=O` (stereo not given in full), the growth was 31.6% (inactive).

`CCOC(=O)c1ccc(NC(=O)CSC(CC(=O)c2sc(Nc3ccccn3)nc2C)c2ccccc2F)cc1` (stereo not given): the growth is 2.8% (active).

`COc1ccc(NCc2cn(-c3ccc(C(=O)O)cc3)nc2-c2ccc(F)cc2)cc1C(F)(F)F`: the growth was 49.9% (inactive).

As for `CCCCCCCCc1ccc(C(=O)Nc2ccc(C)cc2C(=O)O)cc1`, the growth is 92.2% (inactive).

As for `CN1CCO/C1=C(/NC(=O)c1ccc(Cl)cc1)[P+](c1ccccc1)(c1ccccc1)c1ccccc1`, the growth is 54.7% (inactive).

For the compound `COc1ccc(-c2cc(C)nc3[nH]c(=O)sc23)cc1`, the growth is 75.6% (inactive).

As for `COc1ccc(C(=O)C[n+]2cccc3c4ccccc4ccc32)cc1`, the growth is 22% (inactive).

In the case of `CC1=NN(C2=NC(=O)C(CC(=O)Nc3ccccc3C(F)(F)F)S2)C(c2ccc(N(C)C)cc2)C1` (stereo not given), the growth is 10.7% (inactive).

For the compound `O=c1[nH]c2ccc(Cl)cc2cc1CSc1nccc(-c2ccc(Cl)cc2)n1`, the growth is 102% (inactive).

Take `Cc1cc2c(cc1Cl)C(=O)/C(=C/c1ccc(F)cc1)O2`: the growth was 101% (inactive).

Regarding `Cc1ccc(C(=O)Nc2cc(-n3ccnc3)cc(C(F)(F)F)c2)cc1-n1cc(-c2cnc3cccnn23)nn1`, the growth was 50.5% (inactive).

On to `O=C(CSc1nc2c(c(=O)[nH]1)CCCC2)Nc1ccccc1C(=O)O`, for which the growth is 95.1% (inactive).

For the compound `O=C(NNc1ccccc1)n1c(=O)c2ccccc2c(=O)n1-c1ccccc1`, the growth was 82.7% (inactive).

Take `COc1ccc(N(C)c2cc(C#N)nc3ccccc23)cc1N`: the growth is -10% (active).

`C#C[C@]1(O)CC[C@H]2[C@@H]3CC=C4c5sc(Nc6ccc(C(F)(F)F)cn6)nc5CC[C@]4(C)[C@H]3CC[C@@]21C`: the growth was 1.27% (active).

For the compound `CN(C)c1nc(NCCNS(=O)(=O)c2ccc(C3=Nc4c(N)nc(N)nc4NC(c4ccc(C(F)(F)F)cc4)C3)cc2)nc(N2CCOCC2)n1` (stereo not given), the growth was 6.05% (active).

Regarding `Cc1ccc(C(=O)Nc2ccc(-n3ccnc3)c(C(F)(F)F)c2)cc1C#Cc1cnc2cccnn12`, the growth is -19.6% (active).

`COc1ccc(NC(=O)NN2C(=O)c3ccccc3N(C)C2c2ccc(OC)cc2)cc1` (stereo not given): the growth is 101% (inactive).
